We go through 38 targets from the supplement of paper PMC12819154, “High-throughput peptide-centric local stability assay extends protein–ligand identification to membrane proteins, tissues and bacteria” (Nature Structural & Molecular Biology, 2025).

Chain of UniProt Q64261 (Q64261 whole entry): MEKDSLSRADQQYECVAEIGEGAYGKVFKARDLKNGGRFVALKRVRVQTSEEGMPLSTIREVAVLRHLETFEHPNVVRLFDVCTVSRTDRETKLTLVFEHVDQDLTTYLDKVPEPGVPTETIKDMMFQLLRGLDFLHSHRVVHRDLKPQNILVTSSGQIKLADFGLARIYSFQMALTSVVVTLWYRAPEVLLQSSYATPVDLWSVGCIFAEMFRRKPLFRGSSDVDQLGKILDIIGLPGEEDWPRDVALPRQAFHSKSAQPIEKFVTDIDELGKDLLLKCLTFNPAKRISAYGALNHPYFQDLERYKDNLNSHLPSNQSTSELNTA
Chain of UniProt O35945 (O35945 whole entry): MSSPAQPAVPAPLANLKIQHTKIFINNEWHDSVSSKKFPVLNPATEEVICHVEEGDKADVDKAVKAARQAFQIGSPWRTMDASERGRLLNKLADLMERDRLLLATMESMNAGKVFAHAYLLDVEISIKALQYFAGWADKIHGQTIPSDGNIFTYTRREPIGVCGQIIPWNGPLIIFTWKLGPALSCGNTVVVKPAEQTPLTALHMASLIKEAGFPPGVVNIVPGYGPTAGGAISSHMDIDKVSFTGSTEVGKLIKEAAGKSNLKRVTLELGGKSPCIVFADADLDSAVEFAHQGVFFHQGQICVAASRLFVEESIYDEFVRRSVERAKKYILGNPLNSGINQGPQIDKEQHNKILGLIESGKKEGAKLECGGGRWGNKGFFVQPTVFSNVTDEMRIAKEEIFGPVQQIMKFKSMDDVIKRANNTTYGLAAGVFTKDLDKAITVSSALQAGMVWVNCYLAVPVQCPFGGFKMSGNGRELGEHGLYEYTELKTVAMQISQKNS
Chain of UniProt Q60932 (Q60932 whole entry): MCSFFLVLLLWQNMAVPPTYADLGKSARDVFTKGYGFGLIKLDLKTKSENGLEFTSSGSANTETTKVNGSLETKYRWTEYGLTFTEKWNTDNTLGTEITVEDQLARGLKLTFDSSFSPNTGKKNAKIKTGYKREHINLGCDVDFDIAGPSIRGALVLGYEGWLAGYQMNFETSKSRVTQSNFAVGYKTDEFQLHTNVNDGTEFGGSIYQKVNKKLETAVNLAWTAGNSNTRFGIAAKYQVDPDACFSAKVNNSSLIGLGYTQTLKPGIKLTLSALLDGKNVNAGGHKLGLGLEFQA
Chain of UniProt Q9JI10 (Q9JI10 whole entry): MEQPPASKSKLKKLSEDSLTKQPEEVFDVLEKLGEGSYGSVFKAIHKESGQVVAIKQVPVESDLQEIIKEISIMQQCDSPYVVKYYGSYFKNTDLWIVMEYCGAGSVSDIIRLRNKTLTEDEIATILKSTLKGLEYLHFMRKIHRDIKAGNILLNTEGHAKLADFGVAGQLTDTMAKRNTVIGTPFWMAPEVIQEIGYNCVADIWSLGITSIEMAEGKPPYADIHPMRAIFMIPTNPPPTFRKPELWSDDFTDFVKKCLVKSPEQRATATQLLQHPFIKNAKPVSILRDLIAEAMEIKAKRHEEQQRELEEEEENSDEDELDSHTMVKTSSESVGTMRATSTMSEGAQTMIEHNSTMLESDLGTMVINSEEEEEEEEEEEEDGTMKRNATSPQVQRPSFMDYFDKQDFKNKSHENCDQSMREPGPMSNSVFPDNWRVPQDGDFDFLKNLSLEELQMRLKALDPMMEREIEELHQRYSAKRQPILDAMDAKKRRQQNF
Chain of UniProt Q9WTU6 (Q9WTU6 whole entry): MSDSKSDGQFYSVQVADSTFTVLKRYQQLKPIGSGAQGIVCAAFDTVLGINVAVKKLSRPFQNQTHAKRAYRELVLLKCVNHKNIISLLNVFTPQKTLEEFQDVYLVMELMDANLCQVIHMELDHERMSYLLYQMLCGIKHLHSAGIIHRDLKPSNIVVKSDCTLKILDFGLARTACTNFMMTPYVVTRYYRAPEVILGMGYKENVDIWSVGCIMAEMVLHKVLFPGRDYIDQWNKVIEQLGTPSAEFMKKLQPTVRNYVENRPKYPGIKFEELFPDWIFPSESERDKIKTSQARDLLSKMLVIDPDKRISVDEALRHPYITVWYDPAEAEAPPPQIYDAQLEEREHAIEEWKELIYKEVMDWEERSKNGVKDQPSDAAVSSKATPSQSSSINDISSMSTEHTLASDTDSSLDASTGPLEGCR
Chain of UniProt P26443 (P26443 whole entry): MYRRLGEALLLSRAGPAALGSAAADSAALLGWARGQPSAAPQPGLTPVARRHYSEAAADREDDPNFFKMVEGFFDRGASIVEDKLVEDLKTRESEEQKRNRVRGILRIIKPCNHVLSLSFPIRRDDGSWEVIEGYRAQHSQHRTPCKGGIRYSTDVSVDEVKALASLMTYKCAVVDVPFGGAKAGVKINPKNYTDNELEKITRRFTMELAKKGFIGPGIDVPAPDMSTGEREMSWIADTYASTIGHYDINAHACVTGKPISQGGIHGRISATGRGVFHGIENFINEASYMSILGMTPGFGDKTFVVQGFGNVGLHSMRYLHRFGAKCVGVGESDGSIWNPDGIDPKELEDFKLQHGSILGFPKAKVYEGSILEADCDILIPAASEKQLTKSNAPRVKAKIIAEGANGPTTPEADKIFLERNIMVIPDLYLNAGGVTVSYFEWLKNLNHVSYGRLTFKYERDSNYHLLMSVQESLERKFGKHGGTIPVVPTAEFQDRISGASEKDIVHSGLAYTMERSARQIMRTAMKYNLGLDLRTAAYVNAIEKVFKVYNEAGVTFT
Chain of UniProt Q9Z1M4 (Q9Z1M4 whole entry): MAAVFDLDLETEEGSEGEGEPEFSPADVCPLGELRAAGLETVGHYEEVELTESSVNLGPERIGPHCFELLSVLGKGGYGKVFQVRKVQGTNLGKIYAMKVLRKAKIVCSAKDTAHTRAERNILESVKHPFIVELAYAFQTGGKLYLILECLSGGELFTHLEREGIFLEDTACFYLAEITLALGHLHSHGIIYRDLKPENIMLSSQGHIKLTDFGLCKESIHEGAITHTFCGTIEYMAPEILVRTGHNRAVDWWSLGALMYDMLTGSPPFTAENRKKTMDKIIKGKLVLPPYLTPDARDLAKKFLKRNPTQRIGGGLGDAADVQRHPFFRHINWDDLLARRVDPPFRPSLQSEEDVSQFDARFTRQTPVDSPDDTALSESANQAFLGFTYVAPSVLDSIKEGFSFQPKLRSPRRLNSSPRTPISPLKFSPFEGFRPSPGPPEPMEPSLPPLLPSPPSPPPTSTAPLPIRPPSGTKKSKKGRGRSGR
Chain of UniProt Q9CYH2 (Q9CYH2 whole entry): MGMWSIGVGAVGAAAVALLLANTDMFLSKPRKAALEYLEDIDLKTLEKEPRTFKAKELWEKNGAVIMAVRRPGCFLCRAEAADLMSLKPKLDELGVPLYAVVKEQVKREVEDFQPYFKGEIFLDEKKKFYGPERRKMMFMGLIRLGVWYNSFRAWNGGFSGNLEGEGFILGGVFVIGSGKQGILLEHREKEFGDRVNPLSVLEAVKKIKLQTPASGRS
Chain of UniProt P16331 (P16331 whole entry): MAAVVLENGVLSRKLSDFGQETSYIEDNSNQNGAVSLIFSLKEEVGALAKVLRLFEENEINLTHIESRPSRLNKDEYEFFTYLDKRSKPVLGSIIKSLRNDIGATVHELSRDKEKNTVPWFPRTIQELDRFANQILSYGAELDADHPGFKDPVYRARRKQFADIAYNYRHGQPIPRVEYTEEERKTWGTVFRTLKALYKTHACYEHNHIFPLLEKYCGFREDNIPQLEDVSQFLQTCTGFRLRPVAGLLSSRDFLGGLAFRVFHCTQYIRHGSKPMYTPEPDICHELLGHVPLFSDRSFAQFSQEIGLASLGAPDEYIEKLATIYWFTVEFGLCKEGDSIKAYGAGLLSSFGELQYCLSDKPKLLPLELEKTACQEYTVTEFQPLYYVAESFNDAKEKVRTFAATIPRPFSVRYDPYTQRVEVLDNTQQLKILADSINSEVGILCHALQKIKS
Chain of UniProt Q3UTQ8 (Q3UTQ8 whole entry): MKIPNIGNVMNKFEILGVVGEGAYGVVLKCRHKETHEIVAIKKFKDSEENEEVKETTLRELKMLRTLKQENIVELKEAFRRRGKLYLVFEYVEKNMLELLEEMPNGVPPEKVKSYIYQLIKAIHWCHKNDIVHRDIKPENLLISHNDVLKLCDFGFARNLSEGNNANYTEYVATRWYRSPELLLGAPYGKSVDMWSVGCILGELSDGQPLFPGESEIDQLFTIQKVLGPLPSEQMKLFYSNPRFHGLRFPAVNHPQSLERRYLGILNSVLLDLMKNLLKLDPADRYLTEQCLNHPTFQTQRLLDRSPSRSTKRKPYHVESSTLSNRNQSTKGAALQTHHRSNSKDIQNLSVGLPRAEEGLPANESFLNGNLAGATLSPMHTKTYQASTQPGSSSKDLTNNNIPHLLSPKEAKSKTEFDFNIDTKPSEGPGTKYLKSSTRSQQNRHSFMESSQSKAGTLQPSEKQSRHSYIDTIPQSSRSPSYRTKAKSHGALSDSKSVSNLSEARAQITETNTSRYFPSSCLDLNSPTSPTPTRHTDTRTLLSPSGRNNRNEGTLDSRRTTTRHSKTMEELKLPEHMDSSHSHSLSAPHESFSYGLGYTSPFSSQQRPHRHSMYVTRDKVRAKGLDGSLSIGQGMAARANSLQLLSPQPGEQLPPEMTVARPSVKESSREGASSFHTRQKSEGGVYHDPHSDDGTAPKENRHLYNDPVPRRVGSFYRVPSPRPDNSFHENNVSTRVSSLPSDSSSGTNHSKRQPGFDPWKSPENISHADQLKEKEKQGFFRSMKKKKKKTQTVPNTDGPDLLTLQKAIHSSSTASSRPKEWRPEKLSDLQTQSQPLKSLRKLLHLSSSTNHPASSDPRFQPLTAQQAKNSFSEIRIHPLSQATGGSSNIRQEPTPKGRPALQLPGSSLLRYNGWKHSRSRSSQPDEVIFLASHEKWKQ
Chain of UniProt Q66GT5 (Q66GT5 whole entry): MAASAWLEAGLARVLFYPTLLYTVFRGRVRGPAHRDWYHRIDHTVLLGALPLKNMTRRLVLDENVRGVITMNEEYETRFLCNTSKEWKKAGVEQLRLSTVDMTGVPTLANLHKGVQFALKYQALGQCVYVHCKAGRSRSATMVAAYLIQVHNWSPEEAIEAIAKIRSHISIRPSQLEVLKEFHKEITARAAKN

Compound in this assay: CN[C@@H]1C[C@H]2O[C@@](C)([C@@H]1OC)n1c3ccccc3c3c4c(c5c6ccccc6n2c5c31)C(=O)NC4 [staurosporine]
The assay can be described thus: log2 fold change of tryptic peptide abundance, ligand vs vehicle (limited proteolysis) (log2 ratio); higher = more trypsin-susceptible (destabilized). As to conditions: ligand concentration: 20 uM; sample: mouse liver crude lysate; replicate design: treated separately.
Take “UniProt Q3UTQ8 (peptide sequence: DIKPENLLISHNDVLK, peptide start residue: 135)”: the log2 fold change was -1.56.

With “UniProt Q9CR62 (peptide sequence: NGLDVLLK, peptide start residue: 261)”, the log2 fold change is 0.377.

In the case of “UniProt Q9R0T8 (peptide sequence: DIKPGNIMR, peptide start residue: 135)”, the log2 fold change is -1.44.

On to “UniProt P70424 (peptide sequence: VLGSGAFGTVYK, peptide start residue: 719)”, for which the log2 fold change was -1.19.

Take “UniProt O54988 (peptide sequence: WSSNFKDFLR, peptide start residue: 261)”: the log2 fold change is -3.04.

For the target “UniProt O35945 (peptide sequence: TVAMQISQK, peptide start residue: 491)”, the log2 fold change was -0.312.

In the case of “UniProt P34914 (peptide sequence: NWKWSCK, peptide start residue: 471)”, the log2 fold change is 0.437.

On to “UniProt Q8VDU5 (peptide sequence: IAGLYDLDKTLGR, peptide start residue: 12)”, for which the log2 fold change is -1.42.

Take “UniProt Q64261 (peptide sequence: ISAYGALNHPYFQDLER, peptide start residue: 289)”: the log2 fold change is 0.478.

Regarding “UniProt Q8CAS9 (peptide sequence: NILDYVTK, peptide start residue: 221)”, the log2 fold change worked out at 0.389.

“UniProt Q2TBE6 (peptide sequence: RFEAEPLPENTNR, peptide start residue: 276)”: the log2 fold change is -2.23.

As to “UniProt P14576 (peptide sequence: SAIDLEEMASGLNKRK, peptide start residue: 58)”, the log2 fold change is 0.95.

For “UniProt P97872 (peptide sequence: DSSGGSLVTVR, peptide start residue: 507)”, the log2 fold change was -1.1.

On to “UniProt Q9DC61 (peptide sequence: QVLATHSR, peptide start residue: 451)”, for which the log2 fold change was -1.12.

As to “UniProt Q8R123 (peptide sequence: LSMVPSSAR, peptide start residue: 125)”, the log2 fold change is -0.276.

In the case of “UniProt Q9CQE1 (peptide sequence: HWSHEDPR, peptide start residue: 211)”, the log2 fold change was -0.522.

Consider “UniProt Q9DBG5 (peptide sequence: VGQMVISGVDR, peptide start residue: 185)”, for which the log2 fold change was determined as 0.534.

As for “UniProt O70291 (peptide sequence: DLKPENILLDDHGHIR, peptide start residue: 311)”, the log2 fold change is -1.62.

On to “UniProt Q8R1Q8 (peptide sequence: NIDLVYK, peptide start residue: 292)”, for which the log2 fold change was determined as 0.28.

On to “UniProt P16331 (peptide sequence: RKQFADIAYNYR, peptide start residue: 158)”, for which the log2 fold change is -0.336.

“UniProt Q9JI10 (peptide sequence: AGNILLNTEGHAK, peptide start residue: 149)”: the log2 fold change is -3.04.

Turning to “UniProt O35857 (peptide sequence: NSKGEVYDGDPDKVQR, peptide start residue: 403)”, the log2 fold change was -0.52.

Take “UniProt Q9CYH2 (peptide sequence: LGVWYNSFR, peptide start residue: 145)”: the log2 fold change was -2.12.

For the target “UniProt P27659 (peptide sequence: LLPLRQKK, peptide start residue: 170)”, the log2 fold change is -0.616.

As for “UniProt Q66GT5 (peptide sequence: IDHTVLLGALPLK, peptide start residue: 41)”, the log2 fold change amounted to 0.379.

Consider “UniProt Q6PGL7 (peptide sequence: RPTSFADELAAR, peptide start residue: 281)”, for which the log2 fold change was -0.483.

As to “UniProt Q9CYZ2 (peptide sequence: LGEWNEK, peptide start residue: 113)”, the log2 fold change was determined as 0.397.

On to “UniProt Q9R233 (peptide sequence: GKGHLLLAATPGLAGR, peptide start residue: 215)”, for which the log2 fold change is -1.39.

As for “UniProt Q61694 (peptide sequence: EIILNAHEEEHR, peptide start residue: 136)”, the log2 fold change is -0.448.

As for “UniProt P62717 (peptide sequence: AHSIQIMK, peptide start residue: 121)”, the log2 fold change was determined as 0.267.

As to “UniProt P26443 (peptide sequence: HYSEAAADREDDPNFFK, peptide start residue: 52)”, the log2 fold change is 0.262.

In the case of “UniProt Q9WTU6 (peptide sequence: MLVIDPDKR, peptide start residue: 301)”, the log2 fold change was -1.15.

Take “UniProt Q9QZS5 (peptide sequence: TVAACDLLQGLLHKDQR, peptide start residue: 258)”: the log2 fold change is -2.7.

For “UniProt Q4LDG0 (peptide sequence: NQPFLGYR, peptide start residue: 501)”, the log2 fold change came out at 0.345.

On to “UniProt Q8N9S3 (peptide sequence: SPAVLEAER, peptide start residue: 231)”, for which the log2 fold change is 0.295.

On to “UniProt Q9Z1M4 (peptide sequence: IGPHCFELLSVLGK, peptide start residue: 62)”, for which the log2 fold change was -0.47.

For the target “UniProt Q60932 (peptide sequence: LTFDSSFSPNTGKK, peptide start residue: 110)”, the log2 fold change was -0.605.

Take “UniProt Q8VDM4 (peptide sequence: SETELKDTYAR, peptide start residue: 546)”: the log2 fold change is -1.29.
